Test results: PubChem BioAssay AID1347150 (National Center for Advancing Translational Sciences (NCATS), 2019)
Records with an inconclusive call do not appear. Active and inactive are the calls of the source. The call rests on the fitted dose curve; in most records, active means well fitted curve in the direction sought with a large enough effect; inconclusive means small, poorly fitted or top-dose-only effect, or another doubt; inactive means no such curve, though single readings can be large or run the other way. Numbered stars: 1 amine (or outer) side, 2 acyl side, 3 side chain; on linkers, the order of the positions; unused ones are H or OH. Bridge positions count the residues as written; N and C are the ends. Square brackets hold non-standard residues; d marks the D form. Peptide text beside a SMILES is read from it. I, II: the chains in the order shown. Actinocin(9to1) = Cc1c2oc3c(C)ccc(C(=O)[*:1])c3nc-2c(C(=O)[*:2])c(N)c1=O; NMeV = CN[C@H](C(=O)O)C(C)C; Sar = CNCC(=O)O

system: Zika virus NS2B-NS3 protease (linked); assay: Optimization screen NINDS AMC qHTS for Zika virus inhibitors: Linked NS2B-NS3 protease assay; details: recombinant linked NS2B-NS3 protease, AMC fluorogenic substrate; series mostly up to 52.5 µM; activity change, negative = inhibition: at the top concentration
Source text: Avindra Nath, Ph.D., National Institute of Neurological Disorders and Stroke (NINDS), Bethesda, MD
Radhakrishnan Padmanabhan, Ph.D., Georgetown University (GU), Washington D.C.
Zika Virus causes congenital defects, including microcephaly and is associated with Guillain-Barre syndrome, eningoencephalitis and myelitis in infected adult. […] Using a target-based approach, we hope to establish a screening paradigm to uncover novel, cell-active NS2B-NS3 protease (Zika Virus) specific inhibitors from NCATS' collection of small molecules using qHTS.
Four assay panel was created to identify potential Zika Virus inhibitors. Namely, (1) GU unlinked NS2B-NS3 AMC tagged protease qHTS, (2) GU unlinked NS2B-NS3 Rhodamine tagged protease qHTS, (3) NINDS linked NS2B-NS3 AMC tagged protease qHTS, (4) NINDS linked NS2B-NS3 Rhodamine tagged protease qHTS. Active compounds were re-acquired and re-screened to confirm inhibition. Inhibitors were further screened against various confirmatory and counterscreens in dose response format.
Early Translation Branch (ETB)
National Center for Advancing Translational Sciences (NCATS), Rockville, MD
National Institute of Health (NIH), Bethesda, Maryland
For the linked assay, Nath lab (NINDS) provided the purified linked NS2B-NS3 protease which is consists of hydrophilic domain of NS2B linked to the NS3 protease domain by a flexible (-GGGGSGGGG-) linker. Control compound aprotinin is obtained from Thermo Scientific (#78432; Waltham, Massachusetts). NS2B-NS3 AMC substrate (Bz-Nle-Lys-Arg-Arg-AMC; Nle-KRR-AMC) purchased from Bachem (#I-1995; Torrance, CA). Ac-VKTGKR-AMC purchased from Genscript or Bachem, Ac-FAAGKR-AMC purchased from Genscript, Ac-GLVKRR-AMC purchased from Genscript, Ac-LKKR-AMC purchased from Genscript.
NINDS AMC linked NS2B-NS3 protease qHTS protocol:
Briefly, 3 microL of Zika virus linked NS2B-NS3 protease (1 nM for linked final concentration), in assay buffer (10 mM Tris-HCl pH 8.0 with 0.01% Tween 20) was dispensed into a 1,536-well solid-bottom black plate (Greiner Bio One, Monroe, NC). Twenty-three nL of compounds (final concentration range 7.28 nM to 114 microM) or control Aprotinin (final concentration range 3.47 nM to 114 microM) were transferred via Wako Pin-tool (Wako Automation, Richmond, VA). Samples were incubated (room temperature, protected from light) for 15 minutes followed by a 1 microL AMC substrate addition of (final concentration of 10 microM; Km = 18.3 µM). Plates were then read immediately on a ViewLux High-throughput CCD imager (PerkinElmer, Waltham, MA) equipped with standard UV fluorescence optics (340(30) nm excitation, 450(20) nm emission) then incubated (room temperature, protected from light) for 15 minutes (~20% conversion). The change in fluorescence intensity over the 15-minute reaction period was normalized against no-inhibitor and no-enzyme controls and the resulting percent inhibition data were fitted to a 4-parameter Hill equation. Aprotinin was used as the intraplate control.

Potency, inactive:
Nc1nc(=S)c2[nH]cnc2[nH]1
Cc1c2oc3c(C)ccc(C(=O)N[C@@H]4C(=O)N[C@H](C(C)C)C(=O)N5CCC[C@H]5C(=O)N(C)CC(=O)N(C)[C@@H](C(C)C)C(=O)O[C@@H]4C)c3nc-2c(C(=O)N[C@@H]2C(=O)N[C@H](C(C)C)C(=O)N3CCC[C@H]3C(=O)N(C)CC(=O)N(C)[C@@H](C(C)C)C(=O)O[C@@H]2C)c(N)c1=O (I: T[dV]P[Sar][NMeV] / II: T[dV]P[Sar][NMeV]; ester I:1-I:C, II:1-II:C; linker I:N-II:N via Actinocin(9to1))

Activity change, negative = inhibition, inactive:
COC(=O)Nc1nc2ccc(C(=O)c3ccccc3)cc2[nH]1 7.48%
C[C@H](NC(=O)C(=O)Nc1ccccc1C(C)(C)C)C(=O)N[C@@H](CC(=O)O)C(=O)COc1c(F)c(F)cc(F)c1F 3.42%
C[C@H]1O[C@@H](O[C@H]2[C@@H](O)C[C@H](O[C@H]3[C@@H](O)C[C@H](O[C@H]4CC[C@]5(C)C6C[C@@H](O)[C@]7(C)[C@@H](C8=CC(=O)OC8)CC[C@]7(O)C6CC[C@@H]5C4)O[C@@H]3C)O[C@@H]2C)C[C@H](O)[C@@H]1O (some centres not stated) 0.817%
CC1OC(OC2C(O)CC(OC3C(O)CC(OC4CCC5(C)C(CCC6C5CC(O)C5(C)C(C7=CC(=O)OC7)CCC65O)C4)OC3C)OC2C)CC(O)C1O (configuration not stated) 4.68% [at 114 µM]
CC1O[C@@H](O[C@@H]2C(O)C[C@H](O[C@@H]3C(O)C[C@@H](OC4CC[C@@]5(C)C6CC(O)[C@@]7(C)C(C8=CC(=O)OC8)CC[C@@]7(O)C6CC[C@@H]5C4)OC3C)OC2C)CC(O)[C@H]1O (some centres not stated) 4.73%
